# Tb PGK inh – inhibitors of T. brucei phosphoglycerate kinase | Potency, µM (titrated, usually from 57.5 µM), without a hit: top-dose activity change, negative = inhibition, most hits filed as inhibitors | 380,000 compounds, 0.043% hits | P07378 | PGK/GAPDH coupled, Kinase-Glo luminescence, 60 min; also: % is scaled to controls: 0 for no effect and ±100 for the full control effect; nearly all actives have a fitted effect of over 60% in size
# Target sequence (P07378 whole entry, looked up): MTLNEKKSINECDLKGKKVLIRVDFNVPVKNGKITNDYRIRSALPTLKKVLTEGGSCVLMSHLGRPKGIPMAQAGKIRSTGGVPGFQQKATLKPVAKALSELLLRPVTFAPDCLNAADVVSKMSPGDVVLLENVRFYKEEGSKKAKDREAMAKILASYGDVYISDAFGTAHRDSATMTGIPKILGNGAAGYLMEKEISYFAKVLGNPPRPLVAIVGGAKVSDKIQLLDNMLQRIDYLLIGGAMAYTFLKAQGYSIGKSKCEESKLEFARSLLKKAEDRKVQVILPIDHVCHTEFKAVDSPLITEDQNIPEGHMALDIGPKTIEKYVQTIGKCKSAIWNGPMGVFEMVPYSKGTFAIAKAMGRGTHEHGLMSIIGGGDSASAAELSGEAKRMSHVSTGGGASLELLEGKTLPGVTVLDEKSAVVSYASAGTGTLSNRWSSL
#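 Luminescent ATP detection (Kinase-Glo Plus) follows a 60-minute room-temperature incubation, with wells lacking PGK as controls. Buffer: 100 mM TEA (pH 7.6), 5 mM MgCl2, 0.01% Tween-20. Coupling enzyme GAPDH (100 nM final) supplies unstable 1,3-BPG in-well.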
# Tb PFK block – blocks T. brucei phosphofructokinase | O15648 | AID 485367 | T. brucei PFK, ADP-Glo luminescence | 330,000 compounds, 0.17% hits | Potency, µM (titrated, usually from 57.5 µM), without a hit: at the top dose activity, negative = inhibition, most hits filed as inhibitors;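 also: 0% = uninhibited 1x PFK enzyme wells and -100% = no-enzyme wells; nearly all actives have a fitted effect of over 60% in size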
#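 Luminescent ADP detection (ADP-Glo, two-step: ATP depletion then ADP-to-ATP conversion for luciferase) reported PFK activity after 45 min room-temperature reaction of 1.25 nM enzyme with 0.5 mM F6P and 0.1 mM ATP at pH 8.0.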
# Rango release inh – inhibitors of RanGTP-induced Rango-importin beta complex dissociation; O95149+P62826; Biochemical FRET Rango-importin beta, RanGTP-induced dissociation; Potency, µM (highest dose often 46.1 µM), without a hit: top-dose activity change, negative = inhibition; 340,000 compounds, 0.071% hits; AID 540253; calls by dose curve; also: % of control where 0% means no effect; nearly all actives have a fitted effect of over 45% in size
#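 FRET read at 45 min, room temperature: inhibitors block the CFP/YFP signal rise when RanGTP (0.6 uM Ran, 2 mM GTP, 0.2 uM RCC1) frees Rango (0.1 uM) from importin beta (0.25 uM). Pre-read after 5 min compound exposure flags interference.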
# Rango complex inh – prevents formation of the Rango-importin beta complex; Q14974; Potency, µM (titrated, usually from 92.2 µM), inactives show top-dose inhibition of complex formation; Rango CFP/YFP FRET sensor + importin beta, 45 min; 340,000 compounds, 0.031% hits; calls by dose curve;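 also: 0% = DMSO wells and 100% = buffer wells lacking importin beta; nearly all actives have a fitted effect of over 15% in size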
#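 FRET biosensor (snurportin 1 IBB flanked by EYFP and cerulean), 50 nM, with compound 5 min, then 0.125 microM importin beta in PBS, 1 mM DTT, 0.02% Tween-20, 0.1% BSA. CFP/YFP ratio read after 45 min at room temperature; pre-read flags interference.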
# ELG1 repair inh – blocks ELG1-dependent DNA repair in HEK293T cells. 330,000 compounds, 2.3% hits. Potency, µM (doses to about 46.1 µM), inactives show at the top dose activity change, negative = inhibition, hits mostly inhibitors. AID 504467. HEK293T ELG1-luciferase reporter, luminescence, 16 h; DNA damage induced by 5-fluorouridine; also: % is scaled to controls: 0 for no effect and ±100 for the full control effect; nearly all actives have a fitted effect of over 55% in size
#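 Overnight (16 hr) co-exposure of 2,000 cells/well to 5-fluorouridine and compound at 37 °C preceded detection. Luciferase was quantified via ONE-Glo luminescence; loss of signal denotes inhibition.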
# PKM2 act – activators of human pyruvate kinase M2; P14618; purified PKM2, Kinase-Glo ATP luminescence, activation; response scale: 0% is enzyme alone, no compound; Potency, µM (titrated, usually from 57.5 µM), for inactives: at the top dose activation, usual class: activators; 260,000 compounds, 0.34% hits; also: % is scaled to controls: 0 for no effect and ±100 for the full control effect; nearly all actives have a fitted effect of over 55% in size
#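 Kinase-Glo luminescence reports ATP generated from ADP (0.1 mM) and PEP (0.5 mM) by purified hPK-M2 after 1 h at room temperature, pH 7.2 imidazole buffer; intermediate enzyme activity allows detecting inhibitors and activators.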
# ELG1 FLuc counter – luciferase inhibition in cell-free luciferin readout for ELG1 hits. Potency, µM (top dose mostly 46.1 µM), inactives show at the top dose activity change, negative = inhibition, usual class: inhibitors. shares compounds with ELG1 repair inh. cell-free firefly luciferase luminescence counter-screen, ViewLux. 350 compounds, 3% hits; also: % is scaled to controls: 0 for no effect and ±100 for the full control effect
# ELG1 Luc conf – confirmation of human ELG1-dependent DNA repair inhibitors; shares compounds with ELG1 repair inh; Potency, µM (series often up to 46.1 µM), for the others: at the highest dose activity change, negative = inhibition, most hits filed as inhibitors; 670 compounds, 68% hits; HEK293T ELG1-luciferase levels, luminescence; cells co-treated with 5-fluorouridine; also: % is scaled to controls: 0 for no effect and ±100 for the full control effect; nearly all actives have a fitted effect of over 55% in size
# ELG1 MMS Luc – inhibits ELG1-dependent repair under MMS stimulation in HEK293T cells | Potency, µM (doses to about 46.1 µM), for inactives: top-dose activity change, negative = inhibition, most hits filed as inhibitors | 670 compounds, 53% hits | HEK293T luciferase-tagged ELG1 level, MMS stimulated | shares compounds with ELG1 repair inh | AID 624249; also: % is scaled to controls: 0 for no effect and ±100 for the full control effect; nearly all actives have a fitted effect of over 60% in size
# ELG1 5-FU – confirmation of ELG1 repair inhibitors: viability with 5FU; AID 624250; cell viability with 5-FU, ELG1-dependent repair; Potency, µM (highest dose often 46.1 µM), for inactives: at the top dose activity change, negative = viability loss, actives largely listed as cytotoxic; shares compounds with ELG1 repair inh; 670 tested, under 10 active;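 also: ELG1-luc HEK293T cells cotreated with 5-fluorouridine at 10 µM final; viability measured 16 h after compound addition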
# ELG1 MMS viab – confirmation of ELG1 repair inhibitors: viability with MMS | Potency, µM (series often up to 46.1 µM), for the others: top-dose activity change, negative = viability loss, usual class: cytotoxic | shares compounds with ELG1 repair inh | 670 compounds, 33% hits | Cell viability with MMS, ELG1-dependent DNA repair;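 also: ELG1-luc HEK293T cells co-treated with 10 µM MMS; viability read 16 h after compound addition; % is scaled to controls: 0 for no effect and ±100 for the full control effect; nearly all actives have a fitted effect of over 60% in size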
# Cell viab unstim – affects unstimulated cell viability, ELG1 hit counter-screen. shares compounds with ELG1 repair inh. cell viability counter-screen, unstimulated, luminescence. Potency, µM (titrated, usually from 45.9 µM), for inactives: top-dose activity change, negative = loss of viability, actives largely listed as cytotoxic. 900 compounds, 8% hits;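 also: compound exposure lasted 16 hours before reading; % is scaled to controls: 0 for no effect and ±100 for the full control effect; nearly all actives have a fitted effect of over 55% in size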
# FLuc biochem – firefly luciferase inhibition counter-screen; shares compounds with ELG1 repair inh; purified firefly luciferase, luminescence counter-screen; Potency, µM (top dose mostly 57.5 µM), inactives show top-dose activity, negative = inhibition, usual class: inhibitors; 350 compounds, 10% hits; also: % is scaled to controls: 0 for no effect and ±100 for the full control effect
# * = called active by the depositor; i = inactive; ? = inconclusive; nt = no result given; [ ] = remark or other dose. An excerpt weighted towards active compounds, which were near 2.4% of everything screened. Unless noted, calls follow the shape of the dose curve; as a rule, active = well fitted curve in the direction sought with a large enough effect; inconclusive = small, poorly fitted or top-dose-only effect, or another doubt; inactive = no such curve, though single readings can be large; an effect the other way counts as inactive or inconclusive. Potency is read from the fitted curve at half-maximal effect.
SMILES,Tb PGK inh,Tb PFK block,Rango release inh,Rango complex inh,ELG1 repair inh,PKM2 act,ELG1 FLuc counter,ELG1 Luc conf,ELG1 MMS Luc,ELG1 5-FU,ELG1 MMS viab,Cell viab unstim,FLuc biochem
Nc1ncc([N+](=O)[O-])c(N2CCCCCC2)n1,-2.1%,-10.3%,5.9%,-1.0%,2.31µM*,-0.6%,nt,4.45µM*,12.5µM*,-14.4%,-0.5%,-13.4%,nt
CCOC(=O)N1CCN(C(=O)CSCC(=O)Nc2nc(-c3ccccc3)cs2)CC1,-8.7%,0.1%,-13.2%,5.0%,?,-5.0%,48.7%,nt,nt,nt,nt,-13.9%,-7.3%
CC(=O)N(C)c1ccc(/C=C2\C=Cc3ccccc32)cc1,nt,nt,nt,nt,nt,nt,71.1%,nt,nt,nt,nt,?,0.231µM*
CS[C@@H]1SC[C@H]2C(=O)N(C)C(C(C)C)C(=O)OC[C@@H](NC(=O)c3cnc4ccccc4n3)C(=O)N[C@@H](C)C(=O)N(C)[C@H]1C(=O)N(C)C(C(C)C)C(=O)OC[C@@H](NC(=O)c1cnc3ccccc3n1)C(=O)N[C@@H](C)C(=O)N2C (stereo partly drawn),nt,nt,nt,nt,nt,nt,?,0.141µM*,0.0561µM*,16.6%,0.199µM*,-3.5%,1.6%
COc1ccc(-c2cnc(-c3cccnc3)o2)cc1,nt,nt,nt,nt,nt,nt,nt,nt,nt,nt,nt,2.8%,nt
Cc1cc(C)cc(NS(=O)(=O)CCCS(=O)(=O)Nc2cc(C)cc(C)c2)c1,-3.3%,nt,-1.8%,0.4%,nt,nt,nt,nt,nt,nt,nt,nt,nt
Cc1cccc2cc(CN(CCN3CCOCC3)C(=O)Nc3ccccc3F)c(=O)[nH]c12,-5.6%,-0.4%,-5.5%,-1.0%,3.26µM*,-17.3%,nt,3.97µM*,30.0%,?,4.2%,-12.4%,nt
COc1ccc(-c2nc3c(c(SCC(=O)N4CCOCC4)n2)Cc2c(CO)cnc(C)c2O3)cc1,7.2%,-1.3%,-2.4%,?,1.3µM*,nt,20.1%,3.54µM*,?,5.5%,-1.9%,-15.9%,0.1%
COc1cc2cc(C)c(SCC(=O)N3CCOCC3)nc2cc1OC,-6.8%,-2.7%,-0.2%,6.0%,-28.6%,-1.0%,68.0%,nt,nt,nt,nt,-9.9%,-8.2%

# Bioassay records from PubChem.
